# Assay results from the supplement of paper PMC6555819.
# How the values were obtained:
# Experiment in all cases: PBM binding z-score (relative to random genomic background probes); higher = stronger binding; sequences stand for … in GC…GCGATTGACAGCGTAGAATGAAGG
# [1] = tested on: FXR:RXRa (NR concentration 270 nM, RXRa partner concentration 90 nM)
# Method in brief: (§1)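 Antibodies against each partner of ligand-free nuclear receptor dimers (one per run) detected binding on custom Agilent 4×180K protein-binding microarrays after 1 h incubation. The double-stranded probes had 34-nt variable regions carrying direct-repeat seeds, single-nucleotide variants, half-site ablations and random human genomic background sequences. Binding z-scores, from regression-normalized fluorescence, use the random background probes as reference.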
# [2] = tested on: LXRa:RXRa (NR concentration 270 nM, RXRa partner concentration 90 nM)
# Method in brief: as §1
# [3] = tested on: LXRa homodimer (NR concentration 270 nM)
# Method in brief: as §1
# [4] = tested on: LXRb:RXRa (NR concentration 270 nM, RXRa partner concentration 90 nM)
# Method in brief: as §1
# [5] = tested on: LXRb homodimer (NR concentration 270 nM)
# Method in brief: as §1
# [6] = tested on: PPARa:RXRa (NR concentration 270 nM, RXRa partner concentration 90 nM)
# Method in brief: as §1
# [7] = tested on: PPARg:RXRa (NR concentration 180 nM, RXRa partner concentration 90 nM)
# Method in brief: as §1
# [8] = tested on: PPARg:RXRa 270nM:90nM, anti-RXR (NR concentration 270 nM, RXRa partner concentration 90 nM)
# Method in brief: as §1
# [9] = tested on: PPARg:RXRa 30nM:10nM, anti-RXR (NR concentration 30 nM, RXRa partner concentration 10 nM)
# Method in brief: as §1
# [10] = tested on: PPARg:RXRa 90nM:30nM, anti-RXR (NR concentration 90 nM, RXRa partner concentration 30 nM)
# Method in brief: as §1
# [11] = tested on: PPARg:RXRa DBDmut IVT, anti-RXR (DBD mutation: RXRa K156A/R161A, NR concentration 270 nM, RXRa partner concentration 90 nM)
# Method in brief: as §1
# [12] = tested on: PPARg:RXRa IVT, anti-PPARg (NR concentration 270 nM, RXRa partner concentration 90 nM)
# Method in brief: as §1
# [13] = tested on: PPARg DBDmut:RXRa IVT, anti-PPARg (DBD mutation: PPARg1 K132A/R137A, NR concentration 270 nM, RXRa partner concentration 90 nM)
# Method in brief: as §1
# [14] = tested on: PPARg DBDmut IVT, anti-PPARg (DBD mutation: PPARg1 K132A/R137A, NR concentration 270 nM)
# Method in brief: as §1
# [15] = tested on: PPARg homodimer (NR concentration 180 nM)
# Method in brief: as §1
# [16] = tested on: PXR:RXRa (NR concentration 270 nM, RXRa partner concentration 90 nM)
# Method in brief: as §1
# [17] = tested on: PXR homodimer (NR concentration 270 nM)
# Method in brief: as §1
# [18] = tested on: RARa:RXR (NR concentration 270 nM, RXRa partner concentration 90 nM)
# Method in brief: as §1
# [19] = tested on: RARa homodimer (NR concentration 270 nM)
# Method in brief: as §1
# [20] = tested on: RARb:RXRa (NR concentration 270 nM, RXRa partner concentration 90 nM)
# Method in brief: as §1
Sequence,PBM binding z-score [1],PBM binding z-score [2],PBM binding z-score [3],PBM binding z-score [4],PBM binding z-score [5],PBM binding z-score [6],PBM binding z-score [7],PBM binding z-score [8],PBM binding z-score [9],PBM binding z-score [10],PBM binding z-score [11],PBM binding z-score [12],PBM binding z-score [13],PBM binding z-score [14],PBM binding z-score [15],PBM binding z-score [16],PBM binding z-score [17],PBM binding z-score [18],PBM binding z-score [19],PBM binding z-score [20]
TGAATGAGGTTATGAGATCAGGGAACGTTGCAAA,1.67,1.4,-0.558,0.95,-0.381,3.11,1.64,1.96,0.899,1.31,1.33,2.1,0.285,-0.0697,0.328,0.684,0.16,1.57,-0.0238,1.39
CGTCCAAGGTCAGCCGGTCAGTGAAAGCGACGTG,5.37,3.63,0.364,2.5,-0.165,4.18,2.43,3.24,0.459,1.79,2.51,2.75,-0.217,-1.45,2.55,2.9,0.408,3.71,0.671,5
TAGCCTAGGTCATTCAGGGGACAGTATAGAAAGC,4.83,4.05,1.41,3.39,1.57,3.96,2.88,2.81,0.785,1.62,2.17,3.28,0.412,0.909,1.58,2.58,0.0541,3.72,0.228,4.09
AGAACGAGGGCACGCTGCGTTGATAGCAGAGTAG,0.623,0.419,-0.7,-0.144,-0.905,1.75,1.89,1.74,0.373,1,4.17,3.95,0.425,-0.427,0.0277,0.123,-0.527,0.344,-0.962,2.52
TCAAATAGGTAAATGCTAGGTGAAAGTCCGATCT,1.32,0.737,-0.0235,0.834,-0.239,1.52,0.685,2.74,4.4,3.68,3.54,2.47,0.483,0.699,0.99,0.653,0.443,1.16,1.43,0.7
GCTTACGGGTCACAGGTTATAGCATGAATAGAAT,6.03,3.91,-0.00317,3.73,0.0394,5.75,7.57,6.67,4.61,6.2,4.72,5.4,2.51,1.47,1.81,3.52,-0.0291,4.84,0.515,4.03
ACTTACGGGTCAACGAGGTTAAAGCACGCGTATA,7.3,5.07,0.882,4.97,0.527,6.09,6.14,5.57,2.44,4.29,3.22,4.19,0.985,1.02,2.28,5.38,3.33,5.36,0.479,4.53
TAGCCTAGGTCAGGTCGGGCCAGTATACGCTATA,2.66,1.06,-0.52,0.724,-0.502,1.71,0.639,0.781,-0.544,0.204,0.315,1.69,-0.681,-1.44,0.477,1.51,-0.668,1.25,-1.19,3.24
TCTGCTAGGTCAATGATGGTCAGCTAATCTGCTA,2.48,2.82,-0.0629,1.38,-0.0652,2.69,1.53,2.35,1.77,2.05,3.8,3.49,0.246,-0.13,0.244,1.02,-0.71,1.46,-0.32,3.72
TCTCGGAGGACACGGAAGGTCAGAGCTCGACATC,2.08,1.8,1.19,1.33,-0.694,2.04,0.365,1.4,2.23,1.53,1.04,1.13,-0.462,-0.403,1.27,2.53,0.114,2.45,-0.138,3.44
CGTCCTAGGTCAAAGGTCAGTGAAGAGATGACGG,7.08,5.88,2.24,5.52,0.881,6.8,11,9.26,9.03,10.2,4.39,5.93,0.538,0.49,3.9,6.08,0.262,7.96,1.07,5.64
CTACCAAGGTGAACAAGGTCGATGATTACTATTC,0.946,0.835,0.167,1.18,-0.531,2.13,1.2,0.941,0.12,0.353,2.72,2.64,0.547,0.654,0.419,1.43,0.443,1.63,0.548,1.95
CAAACTTGGTCACCGGAAGGTCAAAGTCCGCATG,3.58,3.72,3.5,3.39,0.75,3.7,2.29,3,0.605,2.01,2.35,3.45,0.726,1.15,2.58,4.26,1.08,4.78,0.786,3.77
AGAACGAGGGCAAGCTGAGTTGATAGCAGAGTAG,0.521,0.295,-0.476,0.14,-0.878,1.4,1.32,1.19,0.0687,0.484,3.94,2.42,0.0132,-0.565,0.238,1.13,0.458,0.426,-0.421,2.46
TTACCAAGGTGAGCTGAGGTCGTTGCTCCAACTC,1.27,1.21,-0.608,0.819,-1.17,1.42,-0.334,0.661,-0.351,0.141,1.08,2.12,-0.398,-1.21,-0.419,4.75,0.304,1.6,-0.876,1.74
ACTTACGGGTTAACGAGGTTATAGCACGCGTATA,2.07,2.74,0.54,2.31,0.221,3.12,1.66,2.16,0.682,1.49,1.74,2.15,0.886,1.18,1.01,2.88,0.801,2.6,0.88,1.69
TTACCAAGGTGAGCTGAGCTCGTTGATCCAACTC,-0.195,-0.544,-0.993,-0.67,-1.3,0.11,-0.393,-0.0625,-0.293,-0.268,0.946,1.2,0.0399,0.147,-0.967,-0.427,-0.854,0.0745,-1.22,0.907
GCTAGCAGGCCATTTGGGTCACTAAATGACGGGC,0.069,-0.203,-0.746,-0.105,-1.17,1.44,0.795,0.692,-0.344,0.257,1.58,2.38,-1.03,-1.18,-0.0846,0.38,-0.331,0.585,-0.777,1.42
ATATGTAGTTTACATCCGGGTCATTCAGGCTATG,1.49,2.34,1.08,2.31,1.04,2.59,1.19,1.19,0.609,1.53,1.36,2.27,1.09,1.65,1.01,2.91,3.16,2.85,0.262,1.51
AGAACGAGTGCAATGAGTTGATAGCACGGGTGGC,-0.597,-0.443,-0.783,-0.585,-1.04,-0.17,0.712,-0.327,-0.239,-0.508,-0.425,-0.173,-0.0779,-0.15,-0.623,1.9,7.51,-0.248,-1.04,0.212
ACTCGTAGGACAAAGGTCAGAGCTACGCCAGTGA,3.9,4.29,1.39,3.3,0.607,5.11,7.99,7.75,6.47,8.26,1.2,3.67,0.241,0.756,4.17,3.73,0.25,4.94,1.41,4.18
TTACCAAGGTGTAGGTCGTTGATCCCTCTGTAGA,0.674,1.15,0.0593,0.801,-0.638,0.814,-0.0136,1.68,0.61,1.52,-0.191,0.759,-0.595,0.0644,0.0452,0.444,-0.501,0.688,-0.329,0.379
CTAGAAAGGTCGTGCTCAGGTGAGTATACCAAAC,4.5,3.64,0.405,3.02,0.336,4.78,2.51,3.48,0.919,2.34,0.638,1.62,-0.0853,0.547,1.73,2.82,0.0874,4.02,0.32,3.63
CTCGAAAAGTCGTGCTCAGGTGAGTATACCAAAC,0.362,0.378,-0.0855,0.084,-0.108,0.252,-0.24,-0.203,-0.421,-0.205,-0.109,0.391,0.0169,0.325,1.15,0.0376,0.0183,0.523,-0.119,0.264
ACTTACGGGTCAACAAGGTTATAGCACGCGTATA,6.88,4.7,0.809,4.4,1.05,6.09,5.69,5.32,2.2,4.02,3.06,4.26,1.25,1.13,2.14,4.49,1.48,4.77,1.05,4.49
GTACCAAGGTGAATAGGGCGTTGATGAGTAGGCG,0.407,0.248,-0.214,-0.0331,-0.614,1.22,1.02,0.756,-0.0867,0.088,1.79,2.39,0.11,-0.0449,0.629,-0.0283,0.127,0.434,0.194,1.5
CGCGAAAGGTCGTGCTCAGGTGAGTATACCAAAC,5.65,3.9,0.199,3.55,-0.0921,4.89,3.65,4.46,0.769,2.86,0.794,1.92,0.376,-0.142,2.14,3.61,0.0719,4.63,0.019,4.18
CGTCCAAGGTTATAGGAGGTCAGTGAAGACAGAT,3.51,7.81,5.37,6.47,0.402,3.39,1.35,1.77,0.207,0.943,1.11,2.3,0.293,0.256,3.21,5.24,1.46,3.66,0.744,3.48
TCAGACAGGTGAAGGCAACTCAGGTACGCAGTCG,0.773,0.656,-0.307,0.471,-0.243,0.995,0.701,1.77,3.36,2.58,2.4,0.632,-0.586,-0.648,0.236,0.249,-0.101,0.507,-0.314,0.923
